FECH inh – inhibitors of human ferrochelatase, primary screen, biochemical, purified FECH, Ni-mesoporphyrin absorbance | Ferrochelatase, mitochondrial (Homo sapiens), P22830 | Ni-mesoporphyrin absorbance 550 nm | calls only at 10 µM (by protocol) | 20,000 tested, 3.3% active | AID 1671448, 2021;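 active = enzyme reaction rate more than 3 SD below the solvent-only control wells on the same plate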;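 also: lower slope than DMSO wells means FECH inhibition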
Target sequence (P22830 whole entry, looked up): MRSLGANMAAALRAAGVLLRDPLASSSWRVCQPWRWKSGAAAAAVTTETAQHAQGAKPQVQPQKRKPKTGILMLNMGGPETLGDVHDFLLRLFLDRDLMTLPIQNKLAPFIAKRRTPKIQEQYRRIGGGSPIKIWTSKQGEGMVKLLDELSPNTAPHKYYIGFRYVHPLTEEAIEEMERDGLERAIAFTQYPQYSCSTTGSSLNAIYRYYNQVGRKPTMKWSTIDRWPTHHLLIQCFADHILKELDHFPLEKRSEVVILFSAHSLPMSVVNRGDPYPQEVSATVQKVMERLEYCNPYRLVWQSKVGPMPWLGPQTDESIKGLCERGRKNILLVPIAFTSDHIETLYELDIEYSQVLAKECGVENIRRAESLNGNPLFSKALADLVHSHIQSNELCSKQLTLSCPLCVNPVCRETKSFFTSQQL
Calls only. This is one part of a sample in which hits are shown more often than they occur.

How did CCN1C(SCC(=O)Nc2cc(C)cc(C)c2)=NS(=O)(=O)c2ccccc21 do in these assays?
FECH inh: active

Results for CCCc1c(C)nc2ncnn2c1Sc1ccc(NS(=O)(=O)c2ccc(C)cc2)cc1 ?
FECH inh: inactive

What do the screens show for `COc1ccc(CNc2nc3nc(CNc4cccc(C(F)(F)F)c4)cc(=O)n3[nH]2)cc1`?
FECH inh: inactive

What do the screens show for `O=C(NCC(=O)N1CCC(c2nc(-c3ccc(F)cc3)no2)CC1)c1cccs1`?
FECH inh: inactive

What do the screens show for `COc1ccc(Nc2nc(N3CCN(C)CC3)nc3c2cnn3-c2ccccc2)cc1`?
FECH inh: inactive

How did Cc1cc(C)c(CN2CCCN(Cc3ccccc3)S2(=O)=O)c(C)c1 do in these assays?
FECH inh: active

How did COCCNC(=O)C1(C)Cn2c(cc3ccsc32)C(=O)N1Cc1ccccc1 (stereo not given) do in these assays?
FECH inh: inactive

Results for CC(=O)NCC1=CCN(CCNC(=O)c2ccccc2)CC1 ?
FECH inh: inactive

How did CCCNC(=O)c1[nH]cnc1C(=O)NC(c1ccccc1)c1ccccc1 do in these assays?
FECH inh: inactive

How did CCc1cnc(NCc2cccnc2N2CCN(c3ccccc3OC)CC2)nc1 do in these assays?
FECH inh: inactive

What do the screens show for `CCCc1cc(=O)n2[nH]c(CNc3ccc(C)c(C)c3)nc2n1`?
FECH inh: active

What do the screens show for `Cc1ccc(CNC(=O)CN2CCN(Cc3ccc(F)cc3Cl)S2(=O)=O)cc1`?
FECH inh: inactive

What do the screens show for `CC(C)c1ccc(NC(=O)CN2C(=O)CCc3cc(S(=O)(=O)N4CCCC4)ccc32)cc1`?
FECH inh: inactive

Results for Cc1ccc(C)c(NC(=O)CCS(=O)(=O)c2ccc3c(c2)CC(=O)N3C)c1 ?
FECH inh: inactive

Results for Cc1cccc(CN2CC(=O)N(Cc3ccc(Cl)cc3)c3ccccc3S2(=O)=O)c1 ?
FECH inh: inactive

What do the screens show for `Cc1cc(CNC(=O)[C@H](C)n2cnnn2)c2[nH]c(C)c(C)c2c1`?
FECH inh: inactive

What do the screens show for `COCCNC(=O)C1(C)Cn2c(cc3ccsc32)C(=O)N1Cc1ccccc1C` (stereo not given)?
FECH inh: active

How did CN(CCNC(=O)C1CCN(c2ncnc3c2nc2n3CCCCC2)CC1)Cc1ccccc1 do in these assays?
FECH inh: active

Results for Cc1ccc(Cc2nc3nc4c(c(=O)n3[nH]2)CCCC4)cc1 ?
FECH inh: inactive

How did O=C(CN1CCN(Cc2ccc(F)cc2)S1(=O)=O)NCc1ccccc1 do in these assays?
FECH inh: inactive

What do the screens show for `COc1cccc(Nc2nc(NCC(C)O)nc3c2cnn3-c2ccccc2)c1` (stereo not given)?
FECH inh: inactive

How did CCOc1ccc(NC(=O)NCCc2nc3cccnc3n2-c2ccccc2)cc1 do in these assays?
FECH inh: inactive

How did Cc1[nH]c(=O)[nH]c(=O)c1-c1ccc(-n2cccn2)cc1 do in these assays?
FECH inh: inactive

What do the screens show for `COCCn1c(CNC(=O)CCc2ccccc2)nc2cccnc21`?
FECH inh: inactive

What do the screens show for `CNc1nc(N2CCC(Cc3nnc(SC)n3C)CC2)nc2c1CCC2`?
FECH inh: active

What do the screens show for `CCC1=C(c2ccc(OC)cc2)S(=O)(=O)N(CC(=O)Nc2ccc(C)c(C)c2)C1=O`?
FECH inh: inactive

Results for CC(C)c1ccc2c(c1)-c1ccccc1S(=O)(=O)N2CC(=O)NCc1cccnc1 ?
FECH inh: active

How did COC(=O)c1ccc(OC)c(CN2CCN(Cc3ccccc3Cl)S2(=O)=O)c1 do in these assays?
FECH inh: inactive

What do the screens show for `Cc1cc(Nc2ccc(OC(=O)c3ccncc3)cc2)n2nc(-c3cccnc3)nc2n1`?
FECH inh: inactive

Results for C=CCn1cc(CNC[C@@H]2C[C@@H]3C=C[C@H]2C32CC2)c(C)n1 ?
FECH inh: inactive

How did Cc1ccc(Nc2nc(N3CCN(C)CC3)nc3c2cnn3-c2ccccc2)cc1 do in these assays?
FECH inh: inactive

Results for CC(Cc1ccco1)NS(=O)(=O)c1cc(C(=O)N2CCCC2)cs1 (stereo not given) ?
FECH inh: inactive

What do the screens show for `O=C1CCC2(CCN1)CCN(Cc1cnc(C3CCCCC3)nc1)CC2`?
FECH inh: inactive

What do the screens show for `COc1cccc(C(=O)N2CCN(S(=O)(=O)c3cc4c5c(c3)CCN5C(=O)CC4)CC2)c1OC`?
FECH inh: inactive

How did O=C(CN1c2ccc(F)cc2-c2ccccc2S1(=O)=O)NC(c1ccccc1)c1ccccc1 do in these assays?
FECH inh: inactive

What do the screens show for `O=C(NCCn1c(-c2ccncc2)nc2cccnc21)Nc1cccc(Cl)c1`?
FECH inh: inactive

Results for CCCC(=O)Nc1nc2n(n1)C(c1c(F)cccc1Cl)C=C(c1ccc(Cl)cc1)N2 (stereo not given) ?
FECH inh: inactive

Results for CCC(=O)Nc1nc2n(n1)C(c1c(F)cccc1Cl)C=C(c1ccc(Cl)cc1)N2 (stereo not given) ?
FECH inh: inactive

What do the screens show for `COc1ccc(N2C(=O)CCS2(=O)=O)cc1S(=O)(=O)Nc1ccc(Br)cc1`?
FECH inh: inactive

What do the screens show for `CCCc1cc(C(=O)N2C[C@@H](N)C[C@H]2C(=O)NC(C)C)ccn1`?
FECH inh: inactive

Results for CCCc1nc2nc[nH]n2c(=O)c1NC(=O)Nc1ccc2c(c1)OCCO2 ?
FECH inh: inactive

What do the screens show for `O=S(=O)(c1cccs1)N1CCN(Cc2nc3cccnc3n2-c2cccc(F)c2)CC1`?
FECH inh: inactive

How did CCC(=O)Nc1ccc(S(=O)(=O)NCc2nc3cccnc3n2C2CC2)cc1 do in these assays?
FECH inh: inactive

What do the screens show for `COc1ccc(CNc2nc3nc(CNc4ccc(OC)cc4)cc(=O)n3[nH]2)cc1`?
FECH inh: inactive

How did CN(C)Cc1nnc(C(=O)N2CCCC(C(C)(C)O)C2)o1 (stereo not given) do in these assays?
FECH inh: inactive

What do the screens show for `Cn1nc(C(=O)NCc2ccccc2)c2c1CCN(C(=O)c1ccccc1)C2`?
FECH inh: inactive

How did OCCN1CCN(c2nc(Nc3ccc(F)cc3)c3cnn(-c4ccccc4)c3n2)CC1 do in these assays?
FECH inh: inactive

What do the screens show for `Cc1nnc(CN(C)Cc2cccc(C(=O)Nc3ccc4c(c3)OCO4)c2)o1`?
FECH inh: inactive

Results for CC(=O)Nc1cccc(-c2ccc3[nH]ncc3c2)c1 ?
FECH inh: inactive

Results for O=C(O)c1[nH]ncc1CN1CCNC(=O)C1c1ccc(F)cc1 (stereo not given) ?
FECH inh: inactive

What do the screens show for `O=C(CN1c2ccc(Br)cc2-c2ccccc2S1(=O)=O)NCCC1=CCCCC1`?
FECH inh: active

Results for CC(c1cccs1)N(C)Cc1cnc(N)nc1 (stereo not given) ?
FECH inh: inactive

Results for O=C(NCc1ccccn1)c1nc[nH]c1C(=O)NCc1ccccc1 ?
FECH inh: active

What do the screens show for `NS(=O)(=O)c1ccc(NC(=O)c2ccc(=O)n(Cc3ccc(Cl)cc3)c2)cc1`?
FECH inh: inactive

Results for CCCc1cnc(C)nc1-c1cccc(NC(C)=O)c1 ?
FECH inh: active

What do the screens show for `CNc1ncccc1C(=O)N1CCN(Cc2ccc(C)cc2)C(=O)C1C` (stereo not given)?
FECH inh: inactive

What do the screens show for `CCc1ccc2c(c1)-c1ccccc1S(=O)(=O)N2CC(=O)NCc1ccncc1`?
FECH inh: active

What do the screens show for `CCn1cnnc1C(C)NC(=O)c1nc(-c2ccccc2)cs1` (stereo not given)?
FECH inh: inactive

What do the screens show for `CCn1c(-c2nccn2CC2CCCCO2)nc2ccccc21` (stereo not given)?
FECH inh: inactive

Results for COc1ccc(Nc2nc(N3CCC(C)CC3)nc3c2cnn3-c2ccccc2)cc1 ?
FECH inh: active

Screening data: PubChem, Corson Lab, School of Medicine, Indiana University
